From PubChem BioAssay
Shown are actives, neighbours in structure and some others; about 9.3% of the full set was active somewhere.
ELG1 genotox – inducers of genotoxicity in HEK293T ELG1-luciferase cells; 1.3% of 330,000 active; HEK293T ELG1-luciferase reporter, luminescence, 16 h; Potency, µM (series often up to 46 µM), most hits filed as activators; further: nearly all actives have a fitted effect of over 60% in size
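ELG1-luciferase HEK293T cells, 2,000/well; compound pinned in; 16 hr, 37 °C, 5% CO2; ONE-Glo, 30 min RT; luminescence on CCD imager.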
ELG1 repair inh – inhibitors of ELG1-dependent DNA repair in HEK293T cells. HEK293T ELG1-luciferase reporter, luminescence, 16 h; DNA damage induced by 5-fluorouridine. Potency, µM (top dose mostly 46.1 µM), actives largely listed as inhibitors. 2.3% of 330,000 active. AID 504467; further: nearly all actives have a fitted effect of over 55% in size
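HEK293T cells expressing luciferase-tagged ELG1 (2,000/well) received 5-Fluorouridine plus compound or DMSO for 16 hr at 37 °C. Luciferase was read by ONE-Glo luminescence after 30 min at room temperature.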
NPC1 prom act – activators of NPC1 promoter; Huh7 NPC1 promoter luciferase reporter, 24 h; AID 485313; 2.4% of 320,000 active; Potency, µM (top dose mostly 9.22 µM), hits mostly activators; further: nearly all actives have a fitted effect of over 60% in size
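Stable NPC1-promoter luciferase Huh7 line; cpd (DMSO) 24 h, 37 °C, 5% CO2; Amplite luciferase reagent 10 min RT; luminescence readout. qHTS format.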
FLuc modulator – inhibits or activates purified firefly luciferase, miR-21 counter-screen; P08659; purified FLuc, Km substrates, luminescence inhibition; Potency, µM (top dose mostly 57.5 µM), hits mostly inhibitors; 6.9% of 360,000 active; further: nearly all actives have a fitted effect of over 55% in size
Target sequence (P08659 whole entry, looked up): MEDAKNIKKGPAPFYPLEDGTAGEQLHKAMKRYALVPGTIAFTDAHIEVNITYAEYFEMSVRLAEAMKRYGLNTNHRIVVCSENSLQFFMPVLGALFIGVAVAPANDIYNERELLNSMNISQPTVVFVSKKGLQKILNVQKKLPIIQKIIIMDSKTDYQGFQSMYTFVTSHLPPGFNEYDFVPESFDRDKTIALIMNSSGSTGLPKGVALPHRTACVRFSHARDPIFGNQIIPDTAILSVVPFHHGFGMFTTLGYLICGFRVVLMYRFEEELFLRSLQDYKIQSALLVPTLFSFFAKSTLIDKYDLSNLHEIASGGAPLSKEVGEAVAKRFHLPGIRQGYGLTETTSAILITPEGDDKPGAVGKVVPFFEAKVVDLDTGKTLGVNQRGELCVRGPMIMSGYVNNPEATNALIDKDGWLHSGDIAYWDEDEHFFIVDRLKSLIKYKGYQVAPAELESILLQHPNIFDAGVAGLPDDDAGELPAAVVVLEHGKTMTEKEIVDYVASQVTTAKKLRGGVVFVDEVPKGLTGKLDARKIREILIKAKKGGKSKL
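Purified P. pyralis luciferase, 10 nM final, with Km-level 10 uM D-luciferin and 10 uM ATP in 50 mM Tris acetate pH 7.5, 10 mM Mg acetate, 0.01% Tween-20, 0.05% BSA; 6-point qHTS titration about 60 µM downward; luminescence read.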
SMN2 splice up – increases expression of the SMN2 splice variant. HEK293 SMN2-luciferase splicing reporter, luminescence, 30-36 h. Potency, µM (top dose mostly 46.1 µM), actives largely listed as activators. 2.8% of 210,000 active; further: nearly all actives have a fitted effect of over 55% in size
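HEK293 cells carry an SMN2 […]–luciferase reporter in which exon 7 inclusion puts luciferase in frame. Cells were plated 10-12 h before compound addition, then incubated 30-36 h at 37C. ONE-Glo luminescence was read; sodium butyrate at 4.5 mM final served as control.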
Rab9 promoter act – activates the Rab9 promoter; AID 485297; 2.8% of 320,000 active; Huh7 Rab9 promoter-luciferase reporter, luminescence, 24 h; Potency, µM (highest dose often 9.22 µM), hits mostly activators; further: nearly all actives have a fitted effect of over 60% in size
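Luminescence read-out: Huh7 cells stably expressing Rab9-luciferase, treated 24 h with compound at 37 °C, then lysed with luciferase reagent for 10 min at ambient before reading.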
Numbers stand for hits; 0 = inactive; ? = inconclusive; - = no result given; [ ] = dose if it differs, or a comment. The call rests on the fitted dose curve; in most records, active means well fitted curve in the direction sought with a large enough effect; inconclusive means small, poorly fitted or top-dose-only effect, or another doubt; inactive means no such curve, though single readings can be large; an effect the other way counts as inactive or inconclusive.

SMILES	ELG1 genotox	ELG1 repair inh	NPC1 prom act	FLuc modulator	SMN2 splice up	Rab9 promoter act
S=C(Nc1ccc2c(c1)OCCO2)Nc1ccccc1Cl	?	?	0	15µM	-	0
CCOc1ccc2nc(Cl)c(CN(C(=O)c3cnccn3)C3CCCC3)cc2c1	0	14.6µM	0	0	0	0
O=C(Nc1c(C(=O)Nc2ccc(F)cc2)oc2ccccc12)c1cc2ccccc2o1	-	-	-	2.7µM	0	-
COc1ccccc1N1CCN(/N=C\c2cccnc2)CC1	0	?	0	0	-	0
O=C(c1cc(-c2ccc(F)cc2)nc2ccccc12)N1CCC1	0	?	-	-	-	-
O=C(NCCc1ccc(Cl)cc1)c1n[nH]c2ccccc12	0	?	0	?	0	?
CC(C)(CNC(=O)CNC(=O)c1ccccc1F)N1CCOCC1	0	?	0	0	-	0
CC(=O)Nc1ccc(S(=O)(=O)N2CCC(c3nc4ccccc4[nH]3)CC2)cc1	0	0	0	0	0	0
O=c1[nH]c2cc3c(cc2cc1CN(Cc1nnnn1C1CCCC1)C1CCCC1)OCCO3	0	13µM	0	0	0	0
Brc1cc2c(cc1-c1nc3ccccc3s1)OCO2	0	?	0	12µM	-	0
Cc1ccc(NC(=O)CCN2C(=O)c3ccccc3Sc3ncccc32)c(Cl)c1	-	-	-	0	-	-
CC(=O)c1cccc(NC(=O)Cn2c(SCC(=O)Nc3ccc(F)cc3)nc3ccccc32)c1	-	-	-	0	-	-
CCC1CCCCN1C(=O)CCCOc1ccccc1 (configuration not stated)	13µM	?	?	19µM	0	?
Cc1ccc2nc(/C(C#N)=C\c3cc(O)ccc3[N+](=O)[O-])[nH]c2c1	0	0	0	19µM	0	0
Cc1cc(N(C)C)nc(Nc2ccccc2)n1	0	14.6µM	0	?	-	0
O=C(Nc1ccccc1N1CCOCC1)c1cccc(Oc2ccccc2)c1	0	0	0	21µM	-	0
O=C(O)c1ccc(NC(=O)c2cc3ccccc3o2)cc1	?	?	?	2.1µM	6.3µM	?
CCN(CC)C(=O)c1ccc2c(c1)N(Cc1c(F)cccc1Cl)C(=O)c1ccccc1S2	-	-	-	0	0	-
CCOC(=O)c1cnc(Nc2nc3ccccc3o2)nc1CN1CCN(C)CC1	?	?	0	0	13µM	0
CCCC(=O)N1CCN(c2nc3ccc(F)cc3s2)CC1	-	-	-	10.7µM	-	-
NC(=O)c1ccc(-n2nnnc2SCc2ccccc2)cc1	0	0	0	0	0	0
Cc1ccc(Cl)cc1Nc1nc(-c2sc(NC(=O)c3ccco3)nc2C)cs1	0	8.2µM	0	0	0	0
CCOC(=O)C1=C(CN2CCC(C)CC2)NC(=O)NC1c1ccc(F)cc1 (configuration not stated)	-	-	-	0	-	-
Cc1cccc(C(=O)OCC(=O)N2CCCCCC2)c1	?	?	?	19µM	-	?
CN(C)/C=N/c1sc2c(c1C#N)CCCCC2	?	?	?	21µM	?	?
SMILES	ELG1 genotox	ELG1 repair inh	NPC1 prom act	FLuc modulator	SMN2 splice up	Rab9 promoter act
CCNc1ccc(C(=O)N/N=C/c2c(C)nn(-c3ccccc3)c2N2CCCC2)cc1[N+](=O)[O-]	0	21µM	0	0	0	0
O=c1oc2ccccc2cc1-c1cn2cc(Cc3ccc(Cl)cc3)sc2n1	-	-	-	0	0	-
CSCC[C@H](NC(=O)C1CCN(S(=O)(=O)c2ccc(C)cc2C)CC1)c1nc2ccccc2[nH]1	0	?	-	-	-	-
CC1Cc2nc(SCC(=O)N3CCCc4ccccc43)n(C)c(=O)c2S1 (configuration not stated)	0	23µM	0	0	0	0
Clc1cccc(C2=NC(c3cccs3)=Nc3ccc(Br)cc3N2)c1	-	-	-	0	0	-
Cc1nn(-c2nc3ccccc3s2)c(N)c1Sc1ccc(F)cc1	?	?	3.16µM	?	0	1.12µM
O=C(N/N=C/c1ccc2c(c1)OCO2)c1ccn(Cc2ccc(Cl)cc2)n1	?	0	0	?	-	0
Cc1c(NC(=O)c2ccco2)cccc1-c1nc2cccnc2s1	0	0	0	23.9µM	0	0
COc1ccc(Br)cc1-c1noc(-c2ccccc2F)n1	0	0	?	0	0	0
Cc1cc(C)c(S(=O)(=O)Nc2ccc(-c3cn4ccccc4n3)cc2)c(C)c1	0	?	0	?	0	0
COCCCNC(=O)C(C#N)c1nc2ccccc2nc1N1CCCC1 (configuration not stated)	0	20.6µM	0	0	0	0
CN(C(=O)C1CCCO1)c1nnc(-c2ccccn2)s1 (configuration not stated)	?	?	0	15.1µM	0	0
Cc1ccc(CNc2ccc3c(c2)OCO3)cc1	-	-	-	23.9µM	0	-
CCCNC(=O)C(=O)Nc1ccc(N(C)C)cc1	?	?	?	13µM	11µM	3.2µM
CC(OC(=O)c1ccc(C#N)cc1)C(=O)Nc1ccc(Cl)cn1 (configuration not stated)	0	0	0	0	-	0
COc1ccccc1OCc1nc(-c2cccc(C)c2)no1	-	-	-	8.5µM	?	-
COc1cc(OC)cc(C(=O)NC2CC3CCC(C2)N3C)c1 (configuration not stated)	0	0	0	0	-	0
O=C1/C(=C/c2cccc3ccccc23)CCCc2ccccc21	0	?	0	13.5µM	?	0
COc1cc(NC(=O)c2cc(OC)c(OC)c(OC)c2)ccc1NC(=O)c1cccs1	0	?	0	0	-	0
C=CCn1c(=O)/c(=C/c2cc(OC)c(OC)c(OC)c2)s/c1=C(/C#N)c1nc2ccccc2n1C	0	4.1µM	0	0	0	0
O=C(/C=C/c1ccc2c(c1)OCCO2)c1ccccc1	?	?	2.8µM	0.48µM	-	1µM
O=C(OCC(=O)N1CCOCC1)c1ccc[nH]c1=O	0	0	0	0	0	0
COc1ccccc1C(=O)Nc1ccncc1	0	0	0	0	-	0
COc1ccc2c(c1OC)C(=O)N(c1nc(SC)n[nH]1)C2=O	0	0	0	0	-	0
CN1C(=O)c2cccc(NCCCCCCN3C(=O)c4ccccc4C3=O)c2C1=O	0	14.6µM	0	0	0	0
CCOc1ccc(NC(=O)CC(Cc2cc(C)cc(C)c2)C(=O)O)cc1 (configuration not stated)	0	0	0	0	-	0[1.84 µM]
CC1CCN(C(=O)CSc2ccc(-c3ccccc3)nn2)CC1	0	0	0	0	0	0
COc1ccc(NC(=O)Nc2nnc(C)s2)cc1	-	-	-	16.9µM	0	-
O=C(CSc1nnc2[nH]c(=O)cc(-c3ccccc3)n12)Nc1cc(C(F)(F)F)ccc1Cl	-	-	-	0.21µM	-	-
COc1ccc(-c2cn(-c3ccccc3)nc2CO)cc1	0	?	0	?	-	?
